The text below walks through data of PubChem BioAssay (NCI).

This is part of a sample that, as a whole, favours compounds with a hit. Of some 83,000 tested, about 20% had one in any assay.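 Single-concentration screen, 48 h exposure, 96-well plates. Endpoint: percent growth. Below 10 = active.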 A number with no mark means an inactive call. Activity calls are given as the source filed them.

Holding throughout (test): NCI-60 one-dose screen, 48 h (100 = growth as untreated, 0 = no growth, -100 = all killed)
Details in all cases: 10 µM unless noted

Test [1] has as its system NCI-H23 lung.
Test [2] deals with NCI-H226 lung.
The test system of test [3] is NCI-H322M lung.
In test [4] the test system is HOP-62 NSCLC.
In test [5] the test system is NCI-H460 lung.
Test [6] concerns NCI-H522 lung.
The test system of test [7] is A549/ATCC NSCLC.
The subject of test [8] is 786-0 renal.
Test [9] relates to COLO 205 colon.
The test system of test [10] is DU-145 prostate.
For test [11], the system named is K-562 leukemia.
In test [12] the test system is MALME-3M melanoma.
Test [13] deals with MDA-MB-231 breast.
The subject of test [14] is RXF 393 renal.
Test [15] concerns SF-268 CNS.
The test system of test [16] is SF-295 CNS.
Test [17] relates to SF-539 CNS.
The test system of test [18] is UACC-257 melanoma.
Test [19] concerns M14 melanoma.
For test [20], the system named is HOP-92 NSCLC.

As to `CCOC(=O)COc1c(C)cc(SSc2cc(C)c(OCC(=O)OCC)c(C)c2)cc1C`, the growth in test [1] is 103%; in test [2], 111%; in [3], 105%; in test [4], 109%; in test [5], 102%; in test [6], 73.8%. The growth was 80.2% in test [7]; 114% in [8]; 111% in test [9]; 108% in test [10]; 96.2% in test [11]; 110% in test [12]. Also, the growth in [13] is 107%; in [14] it was 126%; in test [15] it was 99%; in [16], 105%; in test [17], 112%; in test [18] it was 80.8%. For the same molecule, the growth in test [19] was 103%.
With `COc1ccc(C(=O)CSc2nnc(-c3cc(-c4ccccc4)nc4ccccc34)o2)cc1`, the growth in [1] is 109%; in test [2], 106%; in test [3], 99.7%; in test [4], 97.5%; in test [5], 106%; in test [6], 102%. Further, the growth in test [7] is 98%; in test [8], 106%; in test [9], 122%; in [10], 110%; in test [11], 103%; in test [12], 96.7%. Moreover, the growth is 98.7% in test [13]; 122% in test [14]; 100% in test [15]; 102% in test [16]; 106% in test [17]; 105% in test [18]. Also, the growth in test [19] was 105%.
`O=c1cc(-c2ccccc2)oc2cc(OCc3cn(Cc4ccc(F)cc4)nn3)cc(O)c12`: the growth was 45.8% [100 µM] in test [1]; 60.9% [100 µM] in test [2]; 86.1% [100 µM] in test [3]; -28.5% [100 µM] (active) in test [4]; 71.4% [100 µM] in [5]; 15.1% [100 µM] in test [6]. Moreover, the growth in test [7] is 81.2% [100 µM]; in test [8] it was 2.24% [100 µM] (active); in test [9] it was 103% [100 µM]; in test [10] it was 65.8% [100 µM]; in [11] it was 109% [100 µM]; in test [12], 6.44% [100 µM] (active). Moreover, the growth in test [13] is 12% [100 µM]; in test [14], 9.11% [100 µM] (active); in [15], 14.4% [100 µM]; in [16], 10.4% [100 µM]; in test [17] it was 1.1% [100 µM] (active); in test [18], 86.3% [100 µM]. In addition, in test [19], the growth was 65.9% [100 µM].
In the case of `c1ccc(-c2n[nH]c(-c3ccccn3)n2)nc1`, the growth in test [1] was 102%; in test [2], 118%; in test [3], 121%; in test [4], 104%; in [5], 106%; in test [6], 96.8%. Further, the growth in test [7] is 105%; in [8], 97%; in test [9] it was 143%; in test [10], 133%; in [11] it was 104%; in [12], 107%. Besides, the growth in test [13] was 116%; in test [14] it was 95.7%; in [15] it was 140%; in test [16], 98.1%; in test [17], 106%; in test [18], 106%. For the same molecule, in [19], the growth was 111%.
Turning to `C=C1C(=O)O[C@H]2[C@H]1CC/C(COC(=O)NCc1ccc(Cn3c(=O)sn(-c4ccc(Cl)cc4)c3=O)cc1)=C\CC[C@@]1(C)O[C@@H]21`, the growth is 94.9% in test [1]; 87.4% in test [2]; 104% in test [3]; 106% in [4]; 101% in test [5]; -8.38% (active) in test [6]. The growth in test [7] is 95.9%; in test [8] it was 70.8%; in test [9], 24%; in [10] it was 18.1%; in [11] it was 6.2% (active); in [12], 65.2%. Also, the growth in test [13] was 54.7%; in [14], 62%; in [15], 83.7%; in test [16], 99.5%; in [17], 90.8%; in test [18] it was 72.9%. The growth in [19] was 59.2%.
Take `O=c1cc(-c2ccccc2)oc2c(O)c(O)ccc12`: the growth in test [2] is 85.5%; in test [3], 79%; in test [4], 52.7%; in [5], 17.3%; in test [20], 7.46% (active); in test [6] it was 43.6%. In addition, the growth was 55.5% in test [7]; 65% in test [8]; 90.7% in test [9]; 68.4% in [10]; 63.9% in test [11]; 87.2% in test [12]. Also, the growth is 71% in [13]; 72.9% in test [14]; 67.6% in [15]; 64.5% in [16]; 53.1% in test [17]; 85.3% in [18]. Further, the growth in test [19] is 58.8%.
Consider `O=C(O)CSCc1nnc2n(Cc3ccccc3)c(=O)c3c4c(sc3n12)CCCC4`, for which the growth in test [2] is 87.2%; in [3], 101%; in test [4] it was 139%; in test [5], 111%; in test [20] it was 74.5%; in [6], 63.7%. For the same molecule, the growth in test [7] was 93.7%; in [8], 132%; in [9], 88.2%; in test [10], 114%; in test [11] it was 78.6%; in [12], 112%. The growth is 83.5% in test [13]; 88.5% in [14]; 112% in [15]; 57.9% in [16]; 101% in test [17]; 104% in [18]. The growth in test [19] was 158%.
